Hit rate of the full screen: of about 52,000 compounds, about 4,300 (8.3%) were called active. What follows is part of a selection rich in actives, with near analogues and random picks from the rest. Unmarked numbers belong to inactive results. Rule as the data show it: active = survival mostly below about 52% (no sharp cut-off); inactive = mostly above about 56%.

For this test, the system named is DeltatarO mutant. Put plainly: growth inhibition of S. aureus wild type versus tarO mutant, primary screen, teichoic acid synthesis inhibitors, RN4220, OD600 (AID 463173). The following applies: OD600, 18 h, hits give low values, screened at 18.75 µg/mL (by protocol).
In the case of `Cc1cccc(NC(=O)c2cc(S(=O)(=O)NCCc3ccccc3)ccc2F)c1C`, the survival is 73%. Take `Cc1ccc(Nc2c(-c3ccc(C)s3)nc3ccccn23)cc1`: the survival is 31% (active).

On to `CCCCNC(=O)C1CCCN(Cc2nc(-c3ccc(Cl)cc3)oc2C)C1` (stereo not given), for which the survival is 77%. The value for `Cc1ccc(CCNC(=O)c2nn(C)c3c2CSc2ccccc2-3)cc1` was 82%; that for `CCN1CCN(c2c(S(=O)(=O)c3ccccc3)cnc3ccc(Cl)cc23)CC1` was 124%; that for `O=C(Nc1ccc(Cl)c(C(F)(F)F)c1)c1ccc2c(c1)CCN2S(=O)(=O)c1ccccc1` was 43% (active). Turning to `Cc1ccc(-c2nnn3c2nc(N2CCC(C)CC2)c2ccccc23)cc1`, the survival is -6% (active). Next, `CCOC(=O)c1noc2ncn(CC(=O)Nc3ccc(F)cc3Cl)c(=O)c12`: -5% (active). As for `CCOC(=O)Cc1ccc(NC(=O)N(Cc2ccc(OC)cc2)C2CCN(C(C)=O)CC2)cc1`, the survival is 88%. Next, `CCOc1ccc(OCC)c(Nc2nc3ccc(C(=O)c4ccccc4)cc3n3cnnc23)c1`: 77%. Next, `Cc1ccccc1OCCn1c(CCNC(=O)C(C)(C)C)nc2ccccc21`: 82%; `Cc1ccc(NC(=O)N2CCc3cc(S(=O)(=O)N4CCC(C)CC4)ccc32)cc1F`: 105%; `O=C(CSc1ncn(-c2ccccc2)n1)c1ccc(Cl)cc1`: 74%.

For `CC(=O)c1c(C)n(-c2ccc(Cl)cc2)c2ccc(OC(=O)COc3ccccc3)cc12`, the survival is 63%. Take `Cc1ccc(C(=O)N2CC(=O)NC(=O)C2)cc1`: the survival is 83%. Next, `Cc1cc(Nc2ccc(Cl)cc2C)nc(-n2nc(C)cc2C)n1`: 74%. Take `Cn1c(=O)c2c(-c3ccc(Cl)cc3)n(CCc3ccccc3)cc2n(C)c1=O`: the survival was 93%. Regarding `CCC(NC(=O)Nc1ccc(OC)c(OC)c1)c1c(-n2cccc2)sc2c1CCN(C)C2` (stereo not given), the survival is 65%. For `O=C(C1CCN(S(=O)(=O)c2cccs2)CC1)N1CCN(c2cccc(Cl)c2)CC1`, the survival was 64%. As for `CCCCN(C)CCNC(=O)c1c2c(nc3ccccc13)C(=O)N(C1CCCCC1)C2`, the survival was 102%.

In the case of `CCc1ccc(NC(=O)Cn2c(=O)n(-c3ccc(Cl)c(Cl)c3)c(=O)c3c(C)c(C)sc32)cc1`, the survival was 97%.

As for `COc1ccc(NC(=O)Cn2c(=O)n(-c3ccccc3)c(=O)c3c4c(sc32)CCCC4)cc1`, the survival was 98%. Next, `COc1cccc2c1cc1c(=O)n(CC(=O)N3CCN(c4ccc(F)cc4)CC3)nc(C)n12`: 87%; `Cc1sc2ncn(CC(=O)N3CCN(c4ccc(F)cc4)CC3)c(=O)c2c1S(=O)(=O)N1CCC(C)CC1`: 75%. Next, `O=C(Cn1ncc2c([nH]c3ccccc32)c1=O)Nc1cc(F)ccc1F`: 81%. Next, `CCC(C)C(NC(=O)c1cc(C)oc1C)C(=O)O` (stereo not given): 95%. `COc1cccc(C(=O)c2cn(CC(=O)Nc3ccc4c(c3)OCCO4)c3nc(C)ccc3c2=O)c1`: the survival is 68%. Next, `COc1cc(CNCCSc2nnnn2C)ccc1OCc1c(F)cccc1Cl`: 58%. The value for `Cc1cc2nc(-c3ccc(NC(=O)c4cc5ccccc5o4)cc3)oc2cc1C` was 51%; that for `Cc1cc(C)c(-c2n[nH]c3c2C(c2ccccc2F)N(CCO)C3=O)c(O)c1` (stereo not given) was 77%. The value for `CCc1nnc(NC(=O)c2nc(S(=O)(=O)Cc3ccc(C)cc3)ncc2Cl)s1` was 42% (active); that for `COc1ccc(S(=O)(=O)N(CCc2ccccc2)CC(=O)Nc2cc(Cl)ccc2C)cc1` was 58%; that for `Cc1nc2c3ccccc3nc(NNC(=O)CCC(=O)N3CCN(c4cc(Cl)ccc4C)CC3)n2n1` was 55% (active). As to `O=S(=O)(NCc1nc2cccnc2n1Cc1ccc(F)cc1)c1ccc(Cl)s1`, the survival is -5% (active). On to `CCOC(=O)c1ccc(N2C(=O)c3[nH]nc(-c4ccc(C)cc4)c3C2c2ccc(O)c(OCC)c2)cc1` (stereo not given), for which the survival was 87%. In the case of `CCOC(=O)c1cc2c(=O)n3ccccc3nc2n(CC2CCCO2)c1=NC(=O)c1ccccc1Br` (stereo not given), the survival was 47% (active). `CNCC(O)COc1ccccc1` (stereo not given): the survival was 94%.

Regarding `COc1cc(C2c3c(-c4ccccc4O)n[nH]c3C(=O)N2Cc2ccncc2)ccc1O` (stereo not given), the survival was 90%. The value for `Cc1ccc2[nH]c(CSc3nnc(NC(=O)COc4ccccc4)s3)cc(=O)c2c1` was 82%; that for `COc1ccccc1CCNC(=O)CCn1c(=O)c2cccn2c2ccc(F)cc21` was 44% (active). Regarding `Cc1ccccc1Nc1nc(N)c(C(=O)c2ccccc2Cl)s1`, the survival was 92%. In the case of `Cc1ccc2onc(CNC(=O)NCc3ccc(Cl)cc3)c2c1`, the survival was 77%.

Consider `Cc1ccc(CSc2ncc(Cl)c(C(=O)Oc3ccc(F)cc3)n2)cc1`, for which the survival was 77%.

Take `CCOC(=O)COc1ccc(CC)cc1C(=O)c1ccn2nc(-c3ccc(Cl)cc3)cc2n1`: the survival was 74%. In the case of `CN(C)c1cccc(C(=O)N2CCC(c3ccncc3)CC2)c1`, the survival is 88%. Regarding `CCOC(=O)c1ccc(NC(=O)c2csnn2)cc1`, the survival was 104%. The value for `O=C(Cn1c(=O)nc(-c2ccccc2F)c2cc(Cl)ccc21)Nc1ccccc1C(F)(F)F` was 96%.

Consider `COc1ccccc1C(=O)CC1(O)C(=O)N(CC(N)=O)c2ccccc21` (stereo not given), for which the survival is 61%. As for `COc1ccc(-c2csc(NC(=O)C(C)C)n2)cc1`, the survival was 84%. As to `CCC(C)NC(=O)Cn1c(=O)n(CCCC(=O)NCc2ccc(C)cc2)c(=O)c2ccccc21` (stereo not given), the survival was 94%. Turning to `CCOC(=O)c1ccc(Nc2nc3nonc3nc2Nc2cccc(C)c2C)cc1`, the survival was -1% (active). Next, `COc1ccc2cc(CNc3ccc(C)cc3)c(=O)n(CC(=O)Nc3ccc(C)cc3Cl)c2c1`: 102%; `COc1ccccc1OCCSc1nc(-c2ccc(C(C)(C)C)cc2)nc2cc(=O)[nH]n12`: 49%. Take `O=C(CCC1N=C2c3ccccc3N=C(SCc3ccc(Cl)cc3)N2C1=O)N1CCN(c2ccccc2)CC1` (stereo not given): the survival is 91%. The value for `CCN(CC)C(=O)C1CCN(C(=O)c2cnn(-c3ccccc3)c2-n2cccc2)CC1` was 83%. Next, `Cc1nc(SCC(=O)Nc2ccccc2Cl)cc(-c2ccccc2)n1`: 56% (active); `CCc1ccc(NC(=O)Cn2c(=O)n(Cc3ccc(C)cc3)c(=O)c3cccnc32)cc1`: 88%. The value for `COc1ccc(CC(=O)Nc2sc3c(c2C(=O)Nc2c(C)cccc2C)CCCCC3)cc1` was 47% (active); that for `CCOC(=O)N1CCC(NC(=O)c2ccc3c(c2)N(Cc2cc(C)ccc2C)C(=O)c2ccccc2S3=O)CC1` (stereo not given) was 42% (active); that for `COc1ccc(Br)cc1CNC(=O)c1cnc2sc(N3CCC(C)CC3)nn2c1=O` was 78%.

For `COc1ccccc1Nc1nn2c(=O)c3ccc(C(=O)NCCCOC(C)C)cc3nc2s1`, the survival is 71%. Next, `O=C(Cn1c(=O)n(CCc2ccccc2)c(=O)c2c3c(sc21)CCCC3)Nc1ccc(F)c(F)c1`: 84%; `Cc1ccc(CN2C(=O)C(O)(CC(=O)c3ccc(C)cc3)c3ccccc32)cc1` (stereo not given): 65%. As for `Cc1c(Cl)cccc1NC(=O)CSc1nc2ncccc2o1`, the survival is 6% (active). Next, `CCc1cccc(NC(=O)C(Cc2ccccc2)n2cccc2)c1` (stereo not given): 18% (active); `O=C(Nc1ccc(S(=O)(=O)N2CCC(c3nc4ccccc4s3)CC2)cc1)c1ccccc1`: 104%; `CCCCN(CCCC)CCNC(=O)c1cn(CC)c2ccc(S(=O)(=O)N(C)C3CCCCC3)cc2c1=O`: 144%. Take `O=C(O)CC1c2ccccc2CCN1C(=O)Nc1cc(Cl)ccc1Cl` (stereo not given): the survival was 94%.

`CC(=O)c1ccc(NS(=O)(=O)c2cnc(N)nc2)cc1`: the survival is 6% (active). The value for `CCOc1ccc(-c2cccc(NS(=O)(=O)c3ccc(F)cc3F)c2)nn1` was 77%; that for `CCCCNc1nc(Oc2ccc(=O)n(C)n2)nc(N2CCOCC2)n1` was 81%; that for `CCOC(=O)/C(C#N)=C\c1ccc(-c2cccc(C(F)(F)F)c2)o1` was 84%. The value for `COc1cc(OC)c(NS(=O)(=O)c2c(C(=O)N3CCCCCC3)c(C)n(C)c2C)cc1Cl` was 68%. Next, `CCn1c(C)c(C)c2cc(C(=O)NCc3ccc(F)cc3)ccc21`: 90%. As to `CCN(C(=O)c1ccco1)c1nnc(Cn2nnc3ccccc32)s1`, the survival is 91%. With `Clc1cccc(-c2nnc(CN3CCN(c4ccccn4)CC3)o2)c1`, the survival is 82%. Take `CCOc1ccccc1NC(=O)C1CCCN(S(=O)(=O)c2c(C)[nH]c(=O)[nH]c2=O)C1` (stereo not given): the survival is 88%. Next, `COc1ccc(CNC(=O)CCS(=O)(=O)c2cc(Br)cc3c2N(C(C)=O)C(C)C3)cc1` (stereo not given): 92%.

Take `Cc1ccc(NC(=O)Cn2c(=O)n(CCCCC(=O)NCc3ccc4c(c3)OCO4)c(=O)c3ccccc32)cc1`: the survival is 72%. For `COc1ccccc1N1CCN(c2ncnc3c2cnn3-c2ccc(C)cc2)CC1`, the survival is 91%. On to `COC(=O)c1ccc(-c2nc3ccc(C)cc3o2)cc1`, for which the survival is 102%. With `CC1CCCN(CCCNC(=O)c2cc3c(Cl)nc4ccccc4c3s2)C1` (stereo not given), the survival is 125%.

With `COc1ccc(OC)c(NC(=O)c2cn3c4c(ccc(Cl)c4c2=O)OC(C)C3)c1` (stereo not given), the survival was 87%. Next, `CCc1ccc(CNC(=O)CN2C(=O)CCn3nc(-c4cn(C)c5ccccc45)cc32)cc1`: 81%; `CCCCN(C)CC(O)Cn1cc(/C=C/C(=O)c2ccc(Br)cc2)c2ccccc21` (stereo not given): 0% (active); `O=C(NC1CCCC1)c1ccc(CSc2nc3ccncc3n2Cc2cccc(F)c2)cc1`: 60%. Next, `Cc1ccc(OCCOCCn2c(-c3ccc(Cl)cc3)nc3ccccc3c2=O)cc1`: 39% (active); `COc1cccc(-c2csc(N3CCN(C(=S)NCc4ccco4)CC3)n2)c1`: 91%; `COc1ccc(NC(=O)Cn2c(=O)n(Cc3nc(-c4ccccc4)no3)c(=O)c3cc4c(cc32)OCO4)c(OC)c1`: 94%.

Regarding `COc1ccc2oc(=O)cc(CN3CCN(c4ccccc4F)CC3)c2c1`, the survival is 72%.
